# Results taken from the supplement of paper PMC8728848.
# The entries come from a sample that favours the strongest signals as a whole.
# Columns and labels:
# Experiment in all cases: glycan array binding signal (z-score within array); higher = stronger binding
# [1] = system: Man(a1-2)Man(a1-3)[Man(a1-2)Man(a1-6)]Man(a1-6)[Man(a1-3)[Man(a1-6)]Man(a1-6)]Man(b1-4)GlcNAc(b1-4)GlcNAc; conditions: glycan notation: IUPAC condensed, linker removed
# Summary of the method: (§1)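 Glycan array binding is given as a within-array Z-score, which can be read as non-binding when negative. The arrays, 3228 of them, came from the Consortium for Functional Glycomics database and were retained only where the protein sequence was available. Z-scores were averaged across arrays of the same protein sequence at different concentrations or buffers and across linkers.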
# [2] = system: Neu5Ac(a2-3)Gal(b1-3)GalNAc6S; conditions: glycan notation: IUPAC condensed, linker removed
# Summary of the method: as §1
# [3] = system: Man(a1-2)Man(a1-3)[Man(a1-2)Man(a1-6)]Man; conditions: glycan notation: IUPAC condensed, linker removed
# Summary of the method: as §1
# [4] = system: Man(a1-3)[Man(a1-6)]Man(a1-6)[Man(a1-3)]Man; conditions: glycan notation: IUPAC condensed, linker removed
# Summary of the method: as §1
# [5] = system: Man(a1-3)[Man(a1-6)]Man(b1-4)GlcNAc(b1-4)[Fuc(a1-6)]GlcNAc; conditions: glycan notation: IUPAC condensed, linker removed
# Summary of the method: as §1
# [6] = system: Neu5Ac(a2-3)Gal(b1-3)GalNAc; conditions: glycan notation: IUPAC condensed, linker removed
# Summary of the method: as §1
# [7] = system: Neu5Ac(a2-3)Gal(b1-3)GlcNAc(b1-2)Man(a1-3)[Neu5Ac(a2-3)Gal(b1-3)GlcNAc(b1-2)Man(a1-6)]Man(b1-4)GlcNAc(b1-4)GlcNAc; conditions: glycan notation: IUPAC condensed, linker removed; mutation: R125K
# Summary of the method: as §1
# Man(a1-3)[Man(a1-6)]Man = conditions: glycan notation: IUPAC condensed, linker removed
# Summary of the method: as §1
# [8] = system: Man(a1-3)[Man(a1-6)]Man(a1-6)[Man(a1-3)]Man(b1-4)GlcNAc(b1-4)GlcNAc; conditions: glycan notation: IUPAC condensed, linker removed
# Summary of the method: as §1
# [9] = system: Neu5Ac(a2-3)Gal(b1-3)GlcNAc(b1-2)Man(a1-3)[GlcNAc(b1-4)][Neu5Ac(a2-3)Gal(b1-3)GlcNAc(b1-2)Man(a1-6)]Man(b1-4)GlcNAc(b1-4)GlcNAc; conditions: glycan notation: IUPAC condensed, linker removed
# Summary of the method: as §1
# [10] = system: Neu5Ac(a2-3)Gal(b1-3)GalNAc(b1-3)Gal(a1-4)Gal(b1-4)Glc; conditions: glycan notation: IUPAC condensed, linker removed
# Summary of the method: as §1
# [11] = system: Man(a1-2)Man(a1-3)[Man(a1-6)]Man(a1-6)[Man(a1-2)Man(a1-3)]Man(b1-4)GlcNAc(b1-4)GlcNAc; conditions: glycan notation: IUPAC condensed, linker removed
# Summary of the method: as §1
# [12] = system: Man(a1-2)Man(a1-6)[Man(a1-3)]Man(a1-6)[Man(a1-2)Man(a1-2)Man(a1-3)]Man(b1-4)GlcNAc(b1-4)GlcNAc; conditions: glycan notation: IUPAC condensed, linker removed
# Summary of the method: as §1
# [13] = system: Man(a1-2)Man(a1-6)[Man(a1-3)]Man(a1-6)[Man(a1-2)Man(a1-2)Man(a1-3)]Man; conditions: glycan notation: IUPAC condensed, linker removed
# Summary of the method: as §1
# [14] = system: Man(a1-3)[Man(a1-6)]Man(a1-6)[Man(a1-2)Man(a1-3)]Man(b1-4)GlcNAc(b1-4)GlcNAc; conditions: glycan notation: IUPAC condensed, linker removed
# Summary of the method: as §1
# [15] = system: Neu5Ac(a2-3)Gal(b1-3)GalNAc(b1-4)[Neu5Ac(a2-3)]Gal(b1-4)Glc; conditions: glycan notation: IUPAC condensed, linker removed
# Summary of the method: as §1
# [16] = system: Neu5Ac(a2-3)Gal(b1-3)GalNAc(b1-4)[Neu5Ac(a2-8)Neu5Ac(a2-3)]Gal(b1-4)Glc; conditions: glycan notation: IUPAC condensed, linker removed
# Summary of the method: as §1
# Man(a1-6)Man = conditions: glycan notation: IUPAC condensed, linker removed
# Summary of the method: as §1
# Man(b1-4)GlcNAc = conditions: glycan notation: IUPAC condensed, linker removed
# Summary of the method: as §1
# [17] = system: Neu5Ac(a2-3)Gal(b1-3)GalNAc(b1-3)Gal(b1-4)GlcNAc; conditions: glycan notation: IUPAC condensed, linker removed
# Summary of the method: as §1
# Avaren (Actinomycete K97), sequence (chain, as listed by the source): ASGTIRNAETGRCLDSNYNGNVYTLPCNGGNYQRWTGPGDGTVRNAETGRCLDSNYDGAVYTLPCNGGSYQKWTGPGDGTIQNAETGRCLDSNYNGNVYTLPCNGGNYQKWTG
# Neurocan (Homo sapiens), O14594, sequence (O14594 other isoform, or with tags, fused parts or gaps): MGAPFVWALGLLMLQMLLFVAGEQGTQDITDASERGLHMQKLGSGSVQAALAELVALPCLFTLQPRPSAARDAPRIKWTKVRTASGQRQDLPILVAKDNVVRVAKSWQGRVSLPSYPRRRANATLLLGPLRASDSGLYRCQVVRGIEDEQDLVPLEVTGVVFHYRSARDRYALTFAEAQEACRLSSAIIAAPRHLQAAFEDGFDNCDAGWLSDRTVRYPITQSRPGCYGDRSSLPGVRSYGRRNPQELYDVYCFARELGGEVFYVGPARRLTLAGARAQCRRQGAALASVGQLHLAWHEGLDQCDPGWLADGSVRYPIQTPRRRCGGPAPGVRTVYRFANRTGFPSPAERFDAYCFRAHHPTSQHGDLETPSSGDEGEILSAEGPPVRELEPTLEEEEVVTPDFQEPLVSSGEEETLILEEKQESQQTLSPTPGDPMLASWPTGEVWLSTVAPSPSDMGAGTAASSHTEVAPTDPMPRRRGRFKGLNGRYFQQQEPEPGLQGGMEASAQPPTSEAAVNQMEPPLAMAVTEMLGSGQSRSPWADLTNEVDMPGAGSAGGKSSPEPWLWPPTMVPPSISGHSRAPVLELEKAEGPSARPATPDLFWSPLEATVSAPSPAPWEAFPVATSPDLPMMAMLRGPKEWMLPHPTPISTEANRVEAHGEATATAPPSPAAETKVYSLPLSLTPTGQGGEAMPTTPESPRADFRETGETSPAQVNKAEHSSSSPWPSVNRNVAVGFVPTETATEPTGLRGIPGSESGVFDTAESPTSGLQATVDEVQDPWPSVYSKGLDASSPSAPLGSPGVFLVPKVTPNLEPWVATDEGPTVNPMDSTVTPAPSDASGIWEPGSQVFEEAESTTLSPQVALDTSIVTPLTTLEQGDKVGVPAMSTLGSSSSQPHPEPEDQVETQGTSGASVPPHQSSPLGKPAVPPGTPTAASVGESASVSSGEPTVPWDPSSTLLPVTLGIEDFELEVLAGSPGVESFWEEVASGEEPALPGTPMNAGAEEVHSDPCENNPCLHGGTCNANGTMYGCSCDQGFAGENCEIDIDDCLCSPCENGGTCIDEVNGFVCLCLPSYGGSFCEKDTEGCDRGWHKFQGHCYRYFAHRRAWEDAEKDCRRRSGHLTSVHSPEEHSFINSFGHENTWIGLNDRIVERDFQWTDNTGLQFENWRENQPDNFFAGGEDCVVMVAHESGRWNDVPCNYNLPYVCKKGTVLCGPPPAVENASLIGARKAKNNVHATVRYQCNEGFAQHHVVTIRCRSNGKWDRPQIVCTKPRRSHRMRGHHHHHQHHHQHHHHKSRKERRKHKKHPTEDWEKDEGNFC
# Aggrecan (Rattus norvegicus), NP_071526, sequence (chain, as listed by the source): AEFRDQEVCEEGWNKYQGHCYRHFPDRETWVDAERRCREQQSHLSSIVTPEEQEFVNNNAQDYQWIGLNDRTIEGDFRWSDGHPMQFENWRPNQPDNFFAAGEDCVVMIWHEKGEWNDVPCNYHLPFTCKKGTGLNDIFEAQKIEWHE
# 6RG (Lolium perenne), B9U140, sequence (B9U140 entry or part of it): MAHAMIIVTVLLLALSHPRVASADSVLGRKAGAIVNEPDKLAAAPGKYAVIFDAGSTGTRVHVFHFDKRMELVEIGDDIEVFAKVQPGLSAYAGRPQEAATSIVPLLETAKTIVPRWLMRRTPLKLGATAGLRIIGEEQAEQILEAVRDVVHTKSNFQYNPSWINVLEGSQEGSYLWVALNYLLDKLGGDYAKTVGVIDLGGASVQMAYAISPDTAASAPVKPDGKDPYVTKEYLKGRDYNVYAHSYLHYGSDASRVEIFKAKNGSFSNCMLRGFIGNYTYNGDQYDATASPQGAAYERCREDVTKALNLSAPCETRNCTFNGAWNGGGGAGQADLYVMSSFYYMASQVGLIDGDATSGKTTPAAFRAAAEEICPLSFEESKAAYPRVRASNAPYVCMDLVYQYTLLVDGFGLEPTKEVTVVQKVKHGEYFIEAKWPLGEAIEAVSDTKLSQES
# wLAT-1A (Homo sapiens), Q01650, sequence (Q01650 whole entry): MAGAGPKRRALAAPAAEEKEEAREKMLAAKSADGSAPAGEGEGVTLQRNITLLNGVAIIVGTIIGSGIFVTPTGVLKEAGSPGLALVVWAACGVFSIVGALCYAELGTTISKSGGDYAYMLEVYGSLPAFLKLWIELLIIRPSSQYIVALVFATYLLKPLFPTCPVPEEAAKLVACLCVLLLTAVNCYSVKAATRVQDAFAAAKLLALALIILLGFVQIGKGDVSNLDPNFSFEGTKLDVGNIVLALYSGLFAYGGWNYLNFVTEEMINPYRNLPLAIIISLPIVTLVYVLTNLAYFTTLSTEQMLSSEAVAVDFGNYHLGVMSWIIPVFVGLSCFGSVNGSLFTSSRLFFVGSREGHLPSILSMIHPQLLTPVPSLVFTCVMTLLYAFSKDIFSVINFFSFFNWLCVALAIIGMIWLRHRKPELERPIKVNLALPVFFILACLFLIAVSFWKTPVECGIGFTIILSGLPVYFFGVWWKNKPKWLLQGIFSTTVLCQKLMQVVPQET
# C3b (Homo sapiens), P01024, sequence (P01024 23-667): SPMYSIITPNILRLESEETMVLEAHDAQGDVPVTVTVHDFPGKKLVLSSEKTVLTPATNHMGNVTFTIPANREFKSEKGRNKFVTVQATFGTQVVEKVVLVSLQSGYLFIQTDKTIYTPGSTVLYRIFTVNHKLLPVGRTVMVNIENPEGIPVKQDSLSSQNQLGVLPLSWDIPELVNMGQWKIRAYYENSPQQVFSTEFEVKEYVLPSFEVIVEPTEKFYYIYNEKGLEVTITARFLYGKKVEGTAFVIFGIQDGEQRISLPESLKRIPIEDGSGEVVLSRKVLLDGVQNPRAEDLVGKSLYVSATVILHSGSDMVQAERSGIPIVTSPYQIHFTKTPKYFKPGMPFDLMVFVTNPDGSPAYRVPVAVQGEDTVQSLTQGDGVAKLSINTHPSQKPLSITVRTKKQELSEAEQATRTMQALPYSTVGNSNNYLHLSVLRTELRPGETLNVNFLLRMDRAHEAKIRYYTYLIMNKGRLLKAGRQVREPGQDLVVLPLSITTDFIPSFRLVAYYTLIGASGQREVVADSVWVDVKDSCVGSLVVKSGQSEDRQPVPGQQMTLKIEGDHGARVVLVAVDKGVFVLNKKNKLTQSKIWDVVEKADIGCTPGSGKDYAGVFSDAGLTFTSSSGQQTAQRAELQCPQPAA
# PILRb (Mus musculus), Q2YSF2, sequence (Q2YSF2 entry or part of it): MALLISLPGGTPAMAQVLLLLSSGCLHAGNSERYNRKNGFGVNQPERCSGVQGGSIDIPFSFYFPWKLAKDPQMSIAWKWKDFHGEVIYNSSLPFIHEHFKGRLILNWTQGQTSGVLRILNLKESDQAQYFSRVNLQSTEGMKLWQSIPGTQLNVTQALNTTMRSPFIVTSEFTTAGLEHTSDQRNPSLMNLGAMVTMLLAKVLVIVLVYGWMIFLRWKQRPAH
# 6RG (Lolium perenne), sequence (chain, as listed by the source): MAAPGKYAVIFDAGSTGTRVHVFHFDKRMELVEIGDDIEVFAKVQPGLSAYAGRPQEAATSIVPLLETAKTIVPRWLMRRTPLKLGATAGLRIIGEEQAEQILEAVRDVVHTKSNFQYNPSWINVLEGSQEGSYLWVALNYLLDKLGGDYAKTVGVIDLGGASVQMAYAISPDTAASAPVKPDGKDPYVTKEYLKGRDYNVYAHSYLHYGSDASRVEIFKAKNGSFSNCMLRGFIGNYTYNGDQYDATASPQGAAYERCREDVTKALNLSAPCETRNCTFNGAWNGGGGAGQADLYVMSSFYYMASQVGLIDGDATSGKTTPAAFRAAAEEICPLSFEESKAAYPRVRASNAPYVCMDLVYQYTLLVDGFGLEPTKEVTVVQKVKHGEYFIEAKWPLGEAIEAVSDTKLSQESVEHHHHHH
# CHT (Homo sapiens), sequence (chain, as listed by the source): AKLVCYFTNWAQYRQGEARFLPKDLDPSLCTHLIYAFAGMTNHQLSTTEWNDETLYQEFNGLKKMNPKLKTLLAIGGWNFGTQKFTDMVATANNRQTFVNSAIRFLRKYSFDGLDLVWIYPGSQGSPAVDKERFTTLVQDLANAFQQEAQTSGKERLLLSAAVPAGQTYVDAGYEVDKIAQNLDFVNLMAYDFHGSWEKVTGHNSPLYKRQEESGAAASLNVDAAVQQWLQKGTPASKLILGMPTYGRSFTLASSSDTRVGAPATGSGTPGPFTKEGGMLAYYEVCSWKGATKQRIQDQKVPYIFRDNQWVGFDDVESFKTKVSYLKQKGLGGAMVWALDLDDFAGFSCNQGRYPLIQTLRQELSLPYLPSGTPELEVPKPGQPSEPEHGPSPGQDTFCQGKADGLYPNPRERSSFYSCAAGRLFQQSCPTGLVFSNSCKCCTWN
substance,measurement,setting,value
"HARE (Homo sapiens), Q8WWQ8",glycan array binding signal (z-score),[1],2.39
6RG (Lolium perenne),glycan array binding signal (z-score),[2],-0.326
"Siglec-8 (Homo sapiens), Q9NYZ4",glycan array binding signal (z-score),[3],-0.204
same,glycan array binding signal (z-score),[4],0.131
same,glycan array binding signal (z-score),[4]; mutation: R125K,-0.227
same,glycan array binding signal (z-score),[5],-0.07
same,glycan array binding signal (z-score),[6]; mutation: R125K,4.65
same,glycan array binding signal (z-score),[7],1.23
CHT (Homo sapiens),glycan array binding signal (z-score),"Man(a1-3)[Man(a1-6)]Man; mutation: D138V, E140I",-0.149
"6RG (Lolium perenne), B9U140",glycan array binding signal (z-score),[3],-0.266
same,glycan array binding signal (z-score),[8],-0.359
MpAFP RI GFP (Marinomonas primoryensis),glycan array binding signal (z-score),[9],-0.323
"Neurocan (Homo sapiens), O14594",glycan array binding signal (z-score),[3],-0.053
same,glycan array binding signal (z-score),[4],-0.722
same,glycan array binding signal (z-score),[10],0.009
Avaren (Actinomycete K97),glycan array binding signal (z-score),[3],3.5
same,glycan array binding signal (z-score),[11],1.08
same,glycan array binding signal (z-score),[12],13.4
same,glycan array binding signal (z-score),[13],6.02
same,glycan array binding signal (z-score),[14],-0.014
same,glycan array binding signal (z-score),[8],-0.113
same,glycan array binding signal (z-score),Man(a1-3)[Man(a1-6)]Man,-0.106
same,glycan array binding signal (z-score),[15],-0.124
same,glycan array binding signal (z-score),[16],-0.128
"C3b (Homo sapiens), P01024",glycan array binding signal (z-score),[13],-0.764
same,glycan array binding signal (z-score),[6],-0.754
"wLAT-1A (Homo sapiens), Q01650",glycan array binding signal (z-score),Man(a1-6)Man,0.732
same,glycan array binding signal (z-score),Man(b1-4)GlcNAc,0.584
"Aggrecan (Rattus norvegicus), NP_071526",glycan array binding signal (z-score),[14],1.14
same,glycan array binding signal (z-score),Man(b1-4)GlcNAc,-0.071
same,glycan array binding signal (z-score),[17],-0.071
"PILRb (Mus musculus), Q2YSF2",glycan array binding signal (z-score),Man(b1-4)GlcNAc,-0.166
